This is a sample that favours compounds with a hit; in the whole collection about 0.23% have one here.
Caspase-1 inhib – caspase-1 (human) inhibition, allosteric or competitive. P29466. Caspase-1 enzyme, Ac-WEHD-AFC fluorogenic rate. Potency, µM (top dose mostly 57.5 µM), without a hit: top-dose activity change, negative = inhibition, usual class: inhibitors. 75,000 tested, 0.03% active. AID 900;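 also: potency is read from the fitted curve at half-maximal effect; plate controls were vehicle for no effect and no substrate for full effect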
Ub-GFP proteasome – ubiquitin-GFP accumulation via proteasome inhibition; 67,000 tested, under 10 active; Ubiquitin-GFP reporter cells, proteasome inhibition, GFP fluorescence; response scale: untreated = 0%, 10 µM MG-132 = 100%; Potency, µM (highest dose often 45.9 µM), for the others: at the top dose activation (GFP accumulation), actives largely listed as activators; active = well fitted activation curve with a large enough effect, not every such curve was filed as active; inconclusive = small, poorly fitted or top-dose-only effect, or another doubt; inactive = no such curve, though single readings can be large or run the other way; also: potency is read from the fitted curve at half-maximal effect
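U2OS Ub(G76V)-GFP reporter; O/N plating, 0.5% FBS; cpd 46 uM–2.9 nM, 4 h, 37 °C; GFP+ cell count, 488/515 nm; norm. to basal vs 10 uM MG-132; CRC fit.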
HBB splice mod – alters splicing of the hemoglobin beta chain | HBB splicing reporter cell assay, activation; EGFP reporter with mutant IVS2-654 intron; response scale: normalised to 500 nM splice-correcting PNA | Potency, µM (series often up to 46.1 µM), inactives show at the top dose activation, usual class: activators | 65,000 tested, 0.06% active; also: potency is read from the fitted curve at half-maximal effect; 0% is about no effect
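Compounds were applied for 2 days to HeLa EGFP-654 cells, 500/well in Optimem with 2% FCS. The reporter's EGFP is disrupted by mis-splicing of beta-globin intron IVS2-654. Readout: summed well GFP fluorescence from 488 nm laser scanning; reference was 500 nM antisense […] 654 PNA.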
Epigenetic mod – derepresses silenced GFP locus in mouse C127i cells. Potency, µM (doses to about 46.1 µM), inactives show top-dose GFP derepression (activation). mouse C127i GFP locus derepression, cytometry, 30 h. 68,000 tested, 0.09% active. AID 597; also: % of control where 0% means no effect
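Read-out is the number of GFP-positive cells, scored as fluorescent objects 20 to 120 um wide, reflecting derepression of a silenced CMV-GFP reporter in murine C127i cells after 30 h compound exposure at 37 C.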
Casp7 inh – allosteric or competitive inhibitors of human caspase-7. P55210. recombinant caspase-7, Ac-DEVD-AFC fluorescence rate. Potency, µM (titrated, usually from 57.5 µM), inactives show top-dose activity change, negative = inhibition, actives largely listed as inhibitors. 75,000 tested, 0.02% active. AID 889; active = well fitted inhibition curve with a large enough effect in the main read-out, with a control signal flat, not every such curve was filed as active; inconclusive = small, poorly fitted or top-dose-only effect, or a change in a side signal; also: potency is read from the fitted curve at half-maximal effect; % of control where 0% means no effect
USP2a inhib – USP2a (human) protease inhibition. USP2a enzymatic assay, qHTS inhibition. Potency, µM (doses to about 38.3 µM), inactives show top-dose activity change, negative = inhibition, usual class: inhibitors. 60,000 tested, 0.1% active. O75604; also: potency is read from the fitted curve at half-maximal effect; nearly all actives have a fitted effect of over 60% in size
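USP2 core (20 nM final) was preincubated with compound for 30 min at RT in 20 mM Tris-HCl pH 8.0, 2 mM CaCl2, 2 mM beta-mercaptoethanol; Ub-PLA2 (20 nM) plus NBD C6-HPC (20 uM) then added, fluorescence read after 2.5 h.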
Active calls of the source: *; ? = inconclusive; . = no result shown; ! = not active in a repeat; [ ] = remark or other dose. Unless noted, calls follow the shape of the dose curve; as a rule, active = well fitted curve in the direction sought with a large enough effect; inconclusive = small, poorly fitted or top-dose-only effect, or another doubt; inactive = no such curve, though single readings can be large; an effect the other way counts as inactive or inconclusive.

SMILES	Caspase-1 inhib	Ub-GFP proteasome	HBB splice mod	Epigenetic mod	Casp7 inh	USP2a inhib
O=C(c1csnn1)N1CCC2(CCCN(C(c3ccccc3)c3ccccc3)C2)CC1	-4.0%	-5.6%	2.1%	-4.5%[9.22 µM]	-2.9%	134.3%
S=C(Nc1ccccc1)Nc1nccs1	1.3%	-6.9%	-0.8%	31.6µM*	0.4%	0.1%
Nc1ccc(-c2nc3ccc(-c4nc5ccc(N)cc5[nH]4)cc3[nH]2)cc1	3.0%	.	.	.	-6.5%	25.1µM*
CCOc1ccccc1C(=O)Nc1cc(Cl)ccc1O	-4.2%	-2.5%	-1.3%	0.6%	-4.9%	12.6µM*
CN1CCCN(C(=O)Cc2c(Cl)cccc2Cl)c2nc3ccccc3nc21	.	-4.7%	10µM*	3.7%	?	-4.1%
Cc1c2oc3c(C)ccc(C(=O)N[C@@H]4C(=O)N[C@@H](C(C)C)C(=O)N5CCC[C@@H]5C(=O)N(C)CC(=O)N(C)[C@@H](C(C)C)C(=O)O[C@H]4C)c3nc-2c(C(=O)N[C@@H]2C(=O)N[C@@H](C(C)C)C(=O)N3CCC[C@@H]3C(=O)N(C)CC(=O)N(C)[C@@H](C(C)C)C(=O)O[C@H]2C)c(N)c1=O	-11.2%	7.8%	.	1.0%	-21.2%	.
Oc1[nH]c2ccccc2c1C1=NCCCC1	-3.3%	4.3%	3.1%[1.84 µM]	-2.0%	-1.4%	-0.3%
ClCCCl	-3.9%	.	0.0%	.	1.0%	.
O=C(O)C1=CC(=C(c2ccc(O)c(C(=O)O)c2)c2ccc(O)c(C(=O)O)c2)C=CC1=O	-3.8%	-3.3%	-1.9%	-1.1%	-9.6%	20µM*!
CCOC(=O)c1sc(N)c(C(=O)Nc2ccc(C)cc2C)c1C	-6.1%	.	.	.	-3.0%	.
C/C(CCC(=O)OC[C@@H]1O[C@H](C#Cc2ccccc2)C=C[C@@H]1Oc1ccc(C)cc1)=N/O[C@@H](C)CN1CCCc2nc(C)c(C)cc21	-6.1%[11.5 µM]	.	0.2%[9.22 µM]	.	-2.1%[11.5 µM]	.
C=C[C@](C)(O)CCC1C(=C)CC(O)C2C(C)(C)CCCC12C (some centres undefined)	-0.8%	.	.	.	-1.0%	3.3%
Oc1cccc2ccc(SSc3ccc4cccc(O)c4n3)nc12	-2.7%[11.5 µM]	-4.6%[9.17 µM]	4.5%[9.22 µM]	3.4%[9.22 µM]	-2.9%[11.5 µM]	.
Cc1ccccc1-c1ccc2ncnc(NCc3cccs3)c2c1	?	2.2%	-1.3%	-2.9%[9.22 µM]	15.8µM*	-21.3%
COc1ccc(C(=O)Nc2nc(-c3cccs3)cs2)cc1	-3.1%	-1.0%	-0.3%	2.2%	-3.7%	-2.6%
COc1ccccc1CN1CC[C@@]2(CCCN(S(=O)(=O)c3ccccc3)C2)C1	-1.9%	-3.2%	-0.7%	0.0%[9.22 µM]	0.8%	24.7%
COc1ccc(C2C(C#N)=C(N)SC(N)=C2C#N)cc1OC	.	.	.	7.7%[20.6 µM]	.	.
COc1cccc(Cn2c(=O)c(-c3cccs3)nc3cnc(Nc4cccc(OC)c4)nc32)c1	.	7.1%	10µM*	-0.3%[9.22 µM]	?	157.5%
COc1ccc(/C=N/NC(=O)c2cc(-c3ccc(Cl)cc3)n[nH]2)cc1OC	-6.5%	.	.	.	-6.6%	.
CNC(CC(=O)O)C(=O)O (centres undefined)	-0.1%	.	.	.	-0.6%	-4.4%
c1ccc(Cn2c(-c3ccco3)nc3nc4ccccc4nc32)cc1	.	-9.2%	6.5%[57.5 µM]	2.1%	?	40.4%
N#CC(C(=O)NCc1ccccc1)c1nc2ccccc2nc1N1CCCC1 (centres undefined)	.	12.4%	10µM*	?	?	7.8%
c1csc(CNc2ccnc(-c3ccoc3)n2)c1	-5.7%	1.6%	-0.8%	-2.9%[9.22 µM]	-12.0%	151.8%
Cc1cc(N)c2ccccc2[n+]1CCCCCCCCCCCCCC[n+]1c(C)cc(N)c2ccccc21	5.9%	-9.2%	-0.9%	-1.2%	-3.2%	15.8µM*
O=C(O)c1cccc(OCCO)c1	-0.8%[11.5 µM]	1.1%[9.17 µM]	2.2%[9.22 µM]	0.0%[9.22 µM]	-0.1%[11.5 µM]	.
SMILES	Caspase-1 inhib	Ub-GFP proteasome	HBB splice mod	Epigenetic mod	Casp7 inh	USP2a inhib
N#Cc1sc2nc(-c3ccccc3)cc(-c3ccco3)c2c1N	.	4.4%	-1.4%[57.5 µM]	-0.6%	25.1µM*	24.3%
COc1ccc(C2C(C#N)=C(N)N3C(=C2C#N)Sc2ccccc23)cc1 (centres undefined)	.	15.1%	27.6%	12.6µM*	?	12.1%
CCN(CC)c1ccc2c(Cl)c(Br)c(=O)oc2c1	.	?	.	10µM*	?	?
COc1ccccc1Cn1c(-c2ccco2)nc2nc3ccccc3nc21	-9.1%	-1.9%	2.0%[57.5 µM]	12.6µM*	-7.8%	39.2%
COc1ccc(C2CC(=O)N3CN(c4ccc(C)c(Cl)c4)CSC3=C2C#N)cc1OC (centres undefined)	31.6µM*	6.2%	3.8%	1.5%	?	.
CCN1C(=S)SC(=O)C1=C1C=C(C)N(Cc2ccco2)C(C)=C1	-12.2%	-7.9%	12.6µM*	8.3%	-9.9%	16.1%
CCOc1ccc(-c2cc(C(=O)N/N=C/c3ccc(O)c(OC)c3)[nH]n2)cc1	0.3%	.	.	.	0.3%	.
CN(C)C(=O)c1ccc(-c2ccc3ncnc(NCc4ccccc4)c3c2)cc1	-4.2%	-1.9%	-0.4%	2.2%[9.22 µM]	-4.9%	227.9%
O=C1[C@H]2O[C@@H]2[C@@H](O)[C@H]2[C@H]1CCn1c(=O)n(Cc3cc4c(cc3Cl)OCO4)c(=O)n12	0.4%[11.5 µM]	.	1.2%[9.22 µM]	.	-6.9%[11.5 µM]	.
Nc1nc(Sc2ccc([N+](=O)[O-])c3nonc23)c2[nH]cnc2n1	1.5%[11.5 µM]	-7.7%[9.17 µM]	3.16µM*	?	1.9%[11.5 µM]	.
CN1CCN(c2ncc3nc(-c4cccs4)c(=O)n(Cc4ccc(F)cc4)c3n2)CC1	.	?	?	3.98µM*	?	89.1%
Nc1ccc(-c2nc3ccccc3[nH]2)cc1	-1.0%	1.1%	-0.3%	.	-0.3%	.
O=C1C(SCCO)=C(SCCO)C(=O)c2ccccc21	15.8µM*	15.2%	2.1%	1.0%	-11.0%	-0.1%
Cc1ccc(S(=O)(=O)N(CC(=O)O)c2cccc(Cl)c2)cc1	-2.7%	.	.	.	0.3%	.
O=C(Nc1nccs1)Oc1ccccc1	-0.1%	-3.9%	0.8%	0.2%	0.5%	-3.9%
O=Nc1c(-c2c(O)[nH]c3cc(Br)ccc23)[nH]c2ccccc12	-5.5%	.	.	.	-2.2%	12.6µM*
Cc1csc(NC(=O)c2sc3nc(-c4cccs4)ccc3c2N)n1	.	0.0%	15.8µM*	17.6%	?	41.3%
CCN1CCCC1CNC(=O)c1ccc(-n2c(=O)c(=O)[nH]c3ccccc32)cc1 (centres undefined)	-1.7%	.	.	.	-1.3%	.
CCN1C(=S)SC(=O)C1=C1C=C(C)OC(C)=C1	-0.5%	0.0%	-3.7%	27.2%	-1.5%	11.8%
N[C@H]1CCN(O)C1=O	-3.9%	-1.3%	.	-0.4%	-0.4%	.
O=c1c(-c2ccc(O[C@@H]3O[C@H](CO)[C@@H](O)[C@H](O)[C@H]3O)cc2)coc2cc(O)cc(O)c12	0.7%	.	.	.	2.5%	.
COc1ccccc1C(=O)Nc1cc(Cl)ccc1O	.	.	.	-2.6%[20.6 µM]	.	.

Bioassay records: PubChem BioAssay, National Center for Advancing Translational Sciences (NCATS)
